In PubChem BioAssay:

Assay: binders of probe aFSTL3 on microarray, primary screen, stem cell growth factor project, biochemical, small-molecule microarray, fluorescence 635/667 (AID 1064);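 also: measures binding of the biotinylated anti-FSTL3 antibody to printed compounds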
Conditions: higher = more signal

Compared with `O=C1c2ccccc2[C@](Cc2ccccc2I)(C(=O)O)[C@H](c2ccc(CO)cc2)N1Cc1ccccc1C(F)(F)F`, `COCCCNC(=O)[C@@]1(Cc2ccccc2I)c2ccccc2C(=O)N(Cc2ccccc2)[C@H]1c1ccc(CO)cc1` is higher in composite z-score: -0.897 for the first, 0.094 for the second.

Compared with `C=CCN1C(=O)[C@@]2(O[C@@H](CCO)[C@H]([Si](C)(C)c3ccc(OC)cc3)[C@H]2C)c2cc(NC(C)=O)ccc21`, `C=CCN1C(=O)[C@@]2(O[C@@H](CCO)[C@H]([Si](C)(C)c3ccc(OC)cc3)[C@H]2C)c2cc(N3C(=O)COc4ccccc43)ccc21` is higher in composite z-score: -0.412 for the first, -0.351 for the second.

First: O=C1O[C@@H](c2ccccc2)[C@@H](c2ccccc2)N2[C@@H](c3ccc(O)cc3)[C@]3(C(=O)Nc4ccccc43)[C@@H](C(=O)NC[C@H](O)c3ccccc3)[C@H]12
Second: NC(=O)NCC#Cc1ccc2c(c1)[C@]1(C(=O)N2)[C@H](C(=O)NC[C@H](O)c2ccccc2)[C@H]2C(=O)O[C@H](c3ccccc3)[C@H](c3ccccc3)N2[C@@H]1c1ccccc1OCCO
The composite z-score of the first is lower: -0.263 for the first, -0.226 for the second.

Compared with `C=C(CCCC)C(=O)CC[C@@H](OC(=O)c1ccccc1-c1ccccc1C(=O)O)c1ccc(CO)o1`, `C=C(CCCC)/C(=C/C[C@H](OC(C)=O)c1ccc(CO)o1)c1cc(C(=O)OC)ccc1OC` is lower in composite z-score: -0.241 for the first, -0.509 for the second.

First: COCCOC(=O)N1C(=O)[C@@]2(c3cc(C#CCCO)ccc31)[C@H](c1ccc(O)cc1)N1[C@H](c3ccccc3)[C@H](c3ccccc3)OC(=O)[C@H]1[C@@H]2C(=O)N1CCCCCCC1
Second: O=C1O[C@H](c2ccccc2)[C@H](c2ccccc2)N2[C@H]1[C@@H](C(=O)N1CCCCCCC1)[C@]1(C(=O)Nc3ccc(C#CC4=CCCCC4)cc31)[C@H]2c1ccc(O)cc1
The composite z-score of the first is lower: 2.58 for the first, 3.8 for the second.

First: O=C(NCC(O)CO)[C@]1(CCS(=O)(=O)c2ccccc2)N=C(c2ccc(OCCCO)cc2)O[C@@H]1c1ccccc1 (stereo not given in full)
Second: O=C1O[C@@H](c2ccccc2)[C@@H](c2ccccc2)N2[C@@H](c3ccc(O)cc3)[C@]3(C(=O)Nc4ccc(C#CCCO)cc43)[C@@H](C(=O)O)[C@H]12
The composite z-score of the first is lower: 0.871 for the first, 3.16 for the second.

Compared with `CC(C)NC(=O)[C@@H]1c2ccccc2C(=O)N(C2CCCCC2)[C@H]1c1ccc(CO)cc1`, `CC(C)N1C(=O)c2ccccc2[C@](C)(C(=O)NC2CC2)[C@@H]1c1ccc(CO)cc1` is lower in composite z-score: 0.0605 for the first, -0.181 for the second.

Compared with `CCOC(=O)C=Cc1cccc(OC)c1O`, `CCOC(=O)N1C(c2ccc(OCCCO)cc2)=NC(C(=O)OC)N1C(=O)OCC` (stereo not given) is lower in composite z-score: -0.0086 for the first, -0.243 for the second.

Compared with `CN1C(=O)C2C(C1=O)C1C=C(c3ccc(CO)cc3)C2C(C2CC2)N1Cc1cc2c(cc1Br)OCO2` (stereo not given), `CCN(CC)c1ccc(N2CC=CC34O[C@@H]5C=CCOC(=O)[C@@H]5[C@H]3C(=O)N(CCCCCO)[C@@H]4C2=O)cc1` (stereo not given in full) is higher in composite z-score: -0.0526 for the first, 0.594 for the second.

First: O=C1OCCC/C=C\[C@H]2OC34C=CCN(Cn5nnc6ccccc65)C(=O)[C@H]3N(CCCO)C(=O)[C@@H]4C12 (stereo not given in full)
Second: C=C(C)[C@@H]1CC=C(C(O)C2C=CC3C(=O)N(Cc4ccccc4)C(=O)C3N2n2cnnc2)CC1 (stereo not given in full)
The composite z-score of the first is higher: 0.415 for the first, 0.29 for the second.

First: O=C1C2C=CC(C(O)CCc3ccccc3)N(Nc3ccccc3)C2C(=O)N1c1ccccc1 (stereo not given)
Second: CO[C@H]1O[C@H](CO)[C@@H](OC(=O)Nc2cccc(F)c2)[C@H](OC(=O)Nc2ccccc2-c2ccccc2)[C@@H]1OC(=O)Nc1ccccc1-c1ccccc1
The composite z-score of the first is higher: 0.572 for the first, -0.217 for the second.

First: CC(C)OC(=O)C1=CCC(c2cccc(Cl)c2)O1 (stereo not given)
Second: C[n+]1ccc2ccc(O)cc2c1
The composite z-score of the first is lower: -0.206 for the first, -0.201 for the second.

First: C=CCC(OC(C)=O)[C@@H]1[C@@H](N(Cc2ccc(-c3ccccc3)cc2)C(=O)c2ccc(C)cc2)c2cc(OCCCO)ccc2N1C(=O)c1ccc2ccccc2n1 (stereo not given in full)
Second: C=CCC(OC(C)=O)[C@@H]1[C@@H](N(Cc2ccc(-c3cccc(C(F)(F)F)c3)o2)C(=O)Cc2ccc(OC)cc2)c2cc(OCCCO)ccc2N1C(=O)Cc1ccc(OC)cc1 (stereo not given in full)
The composite z-score of the first is lower: -0.131 for the first, -0.0741 for the second.

Compared with `COCCOC(=O)N1C(=O)[C@@]2(c3cc(C#CC4=CCCCC4)ccc31)[C@H](c1ccc(OCCO)cc1)N1[C@H](c3ccccc3)[C@H](c3ccccc3)OC(=O)[C@H]1[C@@H]2C(=O)Nc1nc2ccccc2s1`, `COCCOC(=O)N1C(=O)[C@@]2(c3cc(C#Cc4ccc(OC)cc4)ccc31)[C@H](c1ccc(OCCO)cc1)N1[C@H](c3ccccc3)[C@H](c3ccccc3)OC(=O)[C@H]1[C@@H]2C(=O)N1CCc2cc(OC)c(OC)cc2C1` is higher in composite z-score: -0.368 for the first, -0.327 for the second.

First: O=[N+]([O-])c1ccc(C[n+]2ccc(CCCO)cc2)o1
Second: CC(C)NC(=O)[C@@]1(c2ccc([N+](=O)[O-])cc2)CC(=O)N(C(C)C)[C@@H]1c1ccc(CO)cc1
The composite z-score of the first is lower: 0.138 for the first, 1.12 for the second.

Compared with `CCCNC(=O)[C@@]1(C)c2ccccc2C(=O)N(Cc2cc(F)cc(C(F)(F)F)c2)[C@H]1c1ccc(CO)cc1`, `CN(C)CCCC[C@@H]1NC(=O)[C@@H]2C[C@H](C(=O)NCc3ccc(F)cc3)[C@H](c3cccc(OCCO)c3)N2C1=O` is lower in composite z-score: 0.343 for the first, -0.173 for the second.

Compared with `COc1ccc(C#Cc2ccc3c(c2)[C@]2(C(=O)N3)[C@H](C(=O)N3CCN(c4ncccn4)CC3)[C@H]3C(=O)O[C@H](c4ccccc4)[C@H](c4ccccc4)N3[C@@H]2c2ccc(O)cc2)cc1`, `Cc1cc(C)c(C(O)C2C=CC3C(=O)NC(=O)C3N2Nc2ccccn2)c(C)c1` (stereo not given) is higher in composite z-score: -0.092 for the first, 0.36 for the second.

`CC(C)C(O)C1C=CC2C(=O)N(C)C(=O)C2N1N1CCCCC1` (stereo not given) showed a composite z-score of -0.201.
